Reference: PubChem BioAssay AID2253 (Southern Research Specialized Biocontainment Screening …, 2010)
Out of some 2,200 compounds screened, about 1,300 (59%) were called active. The set was probably picked from earlier hits. The list is a sample of the results. Measured potencies and affinities stand elsewhere. A number with no mark means an inactive call. How the calls were made is not given here.

assay: THP-1 cell cytotoxicity, dose response, cytotoxicity control for Salmonella PhoP regulon inhibitors, S. typhimurium screen hits (AID 2253); conditions: THP-1 viability, CellTiter-Glo luminescence, 72 h; series mostly up to 50 µM; viability: at the top concentration

| Compound | viability |
| --- | --- |
| COc1ccccc1NC(=S)NC(=O)C(C)(C)C | 102% |
| CCN(CC)CCN(Cc1cc2cc3c(cc2[nH]c1=O)OCCO3)C(=O)NC1CCCCC1 | 89.8% |
| Nc1ccc2c(c1)C(=O)N(CC1CCCO1)C2=O (centres undefined) | 96.7% |
| Nc1ccc2oc3ccccc3c2c1 | 108% |
| CCOC(=O)c1cn(CC)c2cc(N3CCOCC3)c(F)cc2c1=O | 87.9% [at 25 µM] |
| CCCc1cc(N2CCN(c3ccccn3)CC2)n2nc(C)c(-c3ccccc3)c2n1 | 100% |
| CCCN(CCC)CCCNS(=O)(=O)c1ccc2c(c1)oc(=O)n2C | 87.8% |
| COC(=O)Cn1c(C)nc2ccccc21 | 101% |
| O=C(O)CCc1nn2c3ccccc3n(CC(=O)c3ccccc3)c2nc1=O | 94.2% |
| CSc1nsc(SCC(=O)Nc2ccc(C(C)=O)cc2)n1 | 92% |
| CCCc1nc2c(o1)CC(CC(C)SCC)CC2=O (centres undefined) | 99% |
| Cc1cc(Oc2ccc(-c3nnc(-c4ccccc4)o3)cc2[N+](=O)[O-])ccc1Cl | 97% |
| C=CCOc1ccc(Br)cc1/C=N/O | 89.5% |
| CCOC(=O)CCCNC(=O)COC(=O)CCC(=O)c1ccc(F)cc1 | 96% |
| COc1ccccc1N1CCN(C/C(O)=C(\C#N)c2nc(-c3ccccc3)cs2)CC1 | 113% |
| Cc1cc(C)nc(NC(=O)Cc2cccs2)n1 | 104% |
| Cc1oc(CC(C)C)c(CN2CCCC2)c1C(=O)O | 87.2% |
| O=C(O)C1(P(=O)(c2ccccc2)c2ccccc2)CCC1 | 93.6% |
| O=C(O)CCc1nnc2n(Cc3ccc(F)cc3)c(=O)c3ccccc3n12 | 94.4% |
| CC1Cc2ccccc2N1C(=O)COC(=O)c1ccc(S(=O)(=O)N(C)C)cc1 (centres undefined) | 95.1% |
| CCSc1nc(C2CC2)cc(-c2cccs2)c1C#N | 99.5% |
| Cc1ccc(-n2nc(-c3ccc(N)cc3)cc2N)cc1 | 100% |
| O=c1cc(O)nc(SCc2ccccc2Cl)[nH]1 | 92.7% |

| Compound | viability |
| --- | --- |
| O=C(O)CCS(=O)(=O)c1ccc(-c2ccccc2)cc1 | 97.2% |
| Cc1c(Cl)cccc1NC(=O)CSCC(N)=O | 97.7% |
| O=C(NC(NC(=S)Nc1ccc(Cl)cc1)C(Cl)(Cl)Cl)c1ccco1 (centres undefined) | 95.5% |
| CCC(C)NC(=O)c1cn(CC)c2cc(N3CCN(C)CC3)c(F)cc2c1=O (centres undefined) | 83.6% |
| NC(=O)C1(NC(=O)[C@@H]2CC3(CC(c4cccc(NC(=O)[C@@H]5CCC(=O)N5)c4)=NO3)CN2C(=O)Cc2ccc(Cl)cc2)CC1 (some centres undefined) | 91.9% |
| COCCNC(=O)c1ccc(C(=O)NCCOC)s1 | 114% |
| CCn1cc(C(=O)OCC(=O)Nc2ccc(S(=O)(=O)N3CCCC3)cc2)c(=O)c2ccc(C)nc21 | 97.5% |
| O=C(OCC(=O)c1ccc(S(=O)(=O)N2CCCC2)cc1)C1=COCCO1 | 103% |
| O=C(CCC(=O)c1cccs1)OCC(=O)N1CCN(S(=O)(=O)c2ccccc2)CC1 | 94% |
| Cc1nnc(SC(C)C(=O)Nc2ccc(S(=O)(=O)N3CCCCCC3)cc2)s1 (centres undefined) | 83.6% |
| COc1cc(S(=O)(=O)N2CCCCC2)ccc1NC=O | 110% |
| CCOC(=O)N1CCN(C(=O)c2ccc(NC(=O)c3ccc(C)cc3)cc2)CC1 | 86.7% |
| Cc1cc(C)c2c(=O)[nH]c(SCC(=O)Nc3ccc(N(C)C)cc3)nc2n1 | 94.1% |
| Cc1cccc(C(=O)O/N=C2\CCSc3ccc(C)cc32)c1 | 82% |
| CC1(C)CC(=O)C(C=Nc2ccc(Cl)cn2)=C(O)C1 | 116% |
| CN1CCN(c2cc3c(cc2F)c(=O)c(C(=O)O)cn3CCF)CC1 | 86.3% |
| Cc1cc(C(=O)NCc2ccco2)no1 | 96.3% |
| CC(C)(C)NS(=O)(=O)c1ccc(CCC(=O)N2CCOCC2)cc1 | 92.2% |
| CCOC(=O)C1=C(c2ccccc2)N=C2SCC(=O)N2C1c1ccc(O)c(OC)c1 (centres undefined) | 89.6% |
| COc1ccc(-c2csc(NC(=O)C3CCCO3)n2)cc1 (centres undefined) | 81.1% |
| COc1ccc(-c2nnc(SCC(=O)NCc3ccco3)o2)cc1 | 86.9% |
| CCN(C(C)=O)c1nc(CSc2nnc(NC(C)C)s2)cs1 | 87.3% |
| COc1ccc(/C=N/NC(=O)c2ccc3c(c2)OCCO3)cc1[N+](=O)[O-] | 96.5% |

| Compound | viability |
| --- | --- |
| O=C(CN1CCCCCC1)Nc1cccc(Br)c1 | 84% |
| O=C(CN1CCCCC1)Nc1cccc(Br)c1 | 95% |
| O=C(c1cccc(S(=O)(=O)N2CCOCC2)c1)N1CCCC1 | 98.5% |
| CCOC(=O)C1=CSC2=NS(=O)(=O)CCN12 | 98.7% |
| CC(=O)N1CCC(N(CCN2CCOCC2)C(=S)Nc2cccc(C)c2C)CC1 | 86.5% |
| CNc1ncc(Cc2ccccc2)s1 | 98.4% |
| Cc1nc(N2CCN(Cc3ccccc3)CC2)nc2c1C(=O)CC(C)C2 (centres undefined) | 82.4% |
| O=c1cc(CSc2nc(NCc3ccccc3)c3ccccc3n2)nc2ccc(Cl)cn12 | 83.5% |
| CCOC(=O)Nc1ccc(C)cc1C | 91.4% |
| CCOC(=O)c1ccc(NC(=O)Nc2cc(C)on2)cc1 | 99.5% |
| CCOC(=O)C1CCCN(C(=O)c2sc3nc(C)nc(N4CCOCC4)c3c2C)C1 (centres undefined) | 86.6% |
| CCCCNC(=O)Oc1cccc(N2CCCC2=O)c1 | 101% |
| CCCOc1ccc(C(=O)CCC(=O)OCC(=O)N2CC(=O)Nc3ccccc32)cc1 | 96.4% |
| O=S1(=O)C=CC(Nc2ccccc2)C1 (centres undefined) | 85.5% |
| CC(C)N(Cc1nc(-c2ccccc2)no1)C(=O)CN(C)S(=O)(=O)c1ccccc1 | 82.1% [at 25 µM] |
| C[C@H]1COc2c(N3CCN(C)CC3)c(F)cc3c(=O)c(C(=O)O)cn1c23 | 99.5% |
| Cc1ccc(Oc2nnc(-c3ccccc3)c3ccccc23)cc1 | 101% |
| Cc1nc(-c2ccccc2)cc(=O)[nH]1 | 96.8% |
| COC(=O)c1cc(C#N)c(Oc2cccc(C)c2C)nc1C | 88.2% |
| COc1ccc(NC(=O)ON=C2c3ccccc3-c3ccccc32)cc1 | 89% |
| NC(=O)c1ccccc1N=Cc1ccccn1 | 91.5% |
| Cc1ccc(C(=O)Nc2ccccc2C(N)=O)o1 | 86.6% |
| Cc1scc(C(=O)O)c1-c1c(C(=O)O)csc1C | 96.9% |

| Compound | viability |
| --- | --- |
| COc1cc(OC)c(C(=O)Nc2ccc(S(=O)(=O)Nc3ncccn3)cc2)cc1OC | 98.1% |
| CN(CC(=O)NCc1cccc(F)c1)C(=O)c1ccco1 | 84.9% |
| COC(=O)c1ccc(Sc2ccccc2NS(=O)(=O)c2ccc(C)cc2)nc1 | 91.1% |
| N/C(=N\c1nc2ccccc2o1)NC(=O)c1ccccc1F | 94.7% |
| CCCOc1ccc(/C=N/O)cc1 | 94.1% |
| CC(=O)NC12CC3CC(C1)CC(C(=O)OCC(=O)c1ccc4c(c1)OCCO4)(C3)C2 | 82.9% |
| O=C1CN(C(=O)COC(=O)CCC(=O)c2ccc3c(c2)OCCO3)c2ccccc2N1 | 87.7% |
| Cn1c(NCc2cccs2)nc2ccccc21 | 86.8% |
| O=C(CSC1CCCCC1)Nc1ccccc1Br | 100% |
| CN1CCN(S(=O)(=O)c2ccc(N)cc2)CC1 | 101% |
| COc1cc(C=O)ccc1OCCCOc1ccccc1[N+](=O)[O-] | 84.3% |
| O=C(CNC(=O)c1ccco1)OCC(=O)c1ccc2c(c1)CCCC2 | 103% |
| CC(C)(C)C1CCC2(CC1)Nc1cccc3cccc(c13)N2 | 112% |
| Cc1ccc(C(=O)NCC(=O)OCC(=O)N2CCCc3ccccc32)cc1 | 112% |
| CCn1c(SCc2ccc(F)cc2)nc2ccccc2c1=O | 86.5% |
| CCCc1cc(=O)oc2cc(OCC(=O)N3CCc4ccccc43)ccc12 | 96.1% |
| COc1cccc(-n2c(N)c(C(=O)Nc3c(C)n(C)n(-c4ccccc4)c3=O)c3nc4ccccc4nc32)c1 | 87.9% |
| COc1cc(Cc2cc(N)nc(N)n2)cc(OC)c1OC | 82.9% |
| Cn1c(N)c(C(=O)COC(=O)C2CCCCC2)c(=O)n(C)c1=O | 92.8% |
| CCC(OC(=O)C(NC(=O)c1ccccc1)c1ccccc1)C(=O)Nc1cc(C)on1 (centres undefined) | 81.7% |
| O=C(N/N=C/c1coc2ccc(Cl)cc2c1=O)c1cc(O)cc(O)c1 | 88.3% |
| O=C(NCCc1ccc(Cl)cc1)/C(=C/c1cccnc1)NC(=O)c1ccccc1 | 82.7% |
| Cc1occc1C(=O)n1cnc2ccccc21 | 83.7% |

| Compound | viability |
| --- | --- |
| O=c1[nH]c2ccccc2n1C1=CCCC1 | 101% |
| Cc1ccc2c(c1)cc(CN(Cc1ccc3c(c1)OCO3)C(=O)c1cnccn1)c1nnnn12 | 84.1% |
| COC(=O)c1sccc1N/N=C(\C)c1ccc(F)c(Cl)c1 | 105% |
| CCOc1ccc(CSC(CC(=O)O)C(=O)O)cc1 (centres undefined) | 95.8% |
| CC(=O)N1C(=O)C2(C(C#N)=C(N)Oc3c2c(C)nn3-c2ccccc2)c2ccccc21 (centres undefined) | 85.7% |
| O=C(NCc1ccc2c(c1)OCO2)c1ccc(-n2cnnn2)cc1 | 84.5% |
| Cc1cc(C)cc(NC(=O)CSc2nc3c(c(=O)[nH]2)CN(Cc2ccc(F)cc2)CC3)c1 | 81.4% [at 25 µM] |
| Cn1cc(C(CC(=O)O)C(=O)O)c2ccccc21 (centres undefined) | 86% |
| c1ccc(OCCCN2CCCC2)cc1 | 96.7% |
| COCCNC(=O)c1ccccc1NS(=O)(=O)c1ccc(Br)s1 | 87.3% |
| CCOc1ccccc1OCC(=O)Nc1ccc(S(=O)(=O)Nc2nc(C)cc(C)n2)cc1 | 89.7% [at 25 µM] |
| Cc1[nH]n(-c2ccccc2)c(=O)c1-c1ccc(Cl)cc1 | 89.1% |
| Cc1nn(-c2ccccc2)c(C)c1C(=O)OC/C(O)=C(\C#N)c1nc2ccccc2[nH]1 | 97.8% |
| C/C(=C\C(=O)OCCCCCCCCC(=O)O)C[C@@H]1OC[C@H](C[C@@H]2O[C@H]2[C@@H](C)[C@H](C)O)[C@@H](O)[C@H]1O | 96.3% |
| O=C1C2C3c4ccccc4C(c4ccccc43)C2C(=O)N1c1cccc2cccnc12 (centres undefined) | 81% |
| Brc1ccc2cccnc2c1 | 88.6% |
| CCc1cc2c(NCCC(=O)O)nc(C)nc2s1 | 93% |
| c1ccc(Oc2cc(-c3ccccc3)ncn2)cc1 | 82.3% |
| Fc1ccc(-c2n[nH]c(=S)n2/N=C/c2c[nH]c3ccccc23)cc1 | 89.4% |
| COc1ccc(-c2cc(C(=O)O)[nH]n2)cc1OC | 99.8% |
| CCOc1ccc(S(=O)(=O)Nc2ccc(C(=O)N/N=C/c3c(C)nn(-c4ccccc4)c3N3CCCC3)cc2)cc1 | 80.5% |
| Cc1cc(=O)[nH]c(N/N=C/c2c[nH]c3ccccc23)n1 | 86.4% |
